Results on 4 compounds are retold here after PubChem BioAssay.

A short description of experiment [1]: rapamycin-like changes in RPL19A-GFP expression – cell-based, S. cerevisiae, multiplex flow cytometry, primary screen (AID 1862; in the data active means percent of DMSO control GFP below about 86%;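 further: lower values mimic rapamycin by blocking the RPL19A rise seen in DMSO cells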). Particulars: S. cerevisiae RPL19A-GFP strain, flow cytometry fluorescence, 3 h; at 10 µM; stronger effect = lower value. Background: Flow cytometry measures light scatter and fluorescence of single cells or particles in a stream.
Experiment [2] is described as follows: TOR pathway GLN3 branch reporter MEP2-GFP changes – S. cerevisiae, multiplex flow cytometry, primary screen (AID 1867;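 active means GFP response, as percent of the DMSO control, above the screen-wide mean plus 3 SD, about 139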;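 further: median GFP channel fluorescence of barcode-gated MEP2-GFP cells measured by flow cytometry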). The following applies: S. cerevisiae MEP2-GFP strain, 3 h, at 10 µM, stronger effect = higher value, 100% means same as DMSO wells.
Experiment [3] can be described thus: TOR pathway RTG branch CIT2 reporter changes – S. cerevisiae, GFP fusion, multiplex flow cytometry, primary screen (AID 1870;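 active means percent response above a set limit, the screen-wide mean plus 3 SD, cut at about 130% in these data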;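 further: barcoded CIT2-GFP strain pooled with four other GFP strains with rapamycin as positive control; median GFP fluorescence per well over plate mean of DMSO wells so 100% = DMSO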). The following applies: S. cerevisiae CIT2-GFP expression, 3 h, at 10 µM, stronger effect = higher value.
Experiment [4] in a line: TOR pathway LAP4-GFP level changes – S. cerevisiae, multiplex flow cytometry, primary screen (AID 1873;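 active means GFP signal, as percent of the solvent control, above the screen mean plus 3 SD, about 149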). The following applies: S. cerevisiae LAP4-GFP expression, 3 h, at 10 µM, stronger effect = higher value.
The nature of experiment [5]: yeast AGP1-GFP level changes, GLN3 branch – cell-based, multiplex flow cytometry, S. cerevisiae, primary screen (AID 1887;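 active means GFP signal above the screen-wide mean plus 3 SD, that is over about 124.5% of the solvent control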;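 further: AGP1-GFP fusion strain of S. cerevisiae within a five-strain barcoded multiplex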). Particulars: 3 h, at 10 µM, stronger effect = higher value.
Experiment [6] can be described thus: reduced mouse 2C T cell binding to pMHC/ICAM-1 vesicles – MLPCN validation set, flow cytometry, LFA-1/ICAM-1 modulator project, pilot screen (AID 2523;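 active means response below a set limit, under 55% cells CD8-positive and vesicle-bound, and CD8 cells' 90th-percentile brightness under 279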;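 on vesicle binding response: mean PE anti-B7-1 fluorescence of CD8+ cells relative to row control; 100% = QL9-loaded vesicles with DMSO vehicle in the same plate row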). The following applies: 2C mouse CD8+ T cells, at 7 µM, stronger effect = lower value; double positive events: measured here: CD8+/vesicle+ event percentage.
For experiment [7], the target named is Integrin beta-1 (Homo sapiens) + Integrin alpha-4 (Homo sapiens) (UniProt P13612+P05556). Put plainly: alpha4beta1 integrin LIBS antibody binding reduction – U937 cells, HUTS-21 mAb, flow cytometry, validation set, VLA-4 allosteric modulator project, pilot screen (AID 2674;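 active means inhibition above 50%, about 3 SD of the validation set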;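 further: antibody binding induced by the VLA-4 ligand LDV present at three times its Kd; 0% = LDV ligand with antibody and no compound and 100% = antibody without LDV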). The following applies: HUTS-21 LIBS mAb binding, at 6.7 µM, stronger effect = higher value, binding induced by LDV ligand.

A short description of experiment [8]: calorie-restriction mimetic ROS inhibitors, yeast – validation compound set, pilot screen (AID 2706;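 active means superoxide response below 65% of plate, a cut near 3 SD across the whole screen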;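 further: yeast exposed to compound for one week at 30 degrees C before staining; 100% = mean of all compound wells on the same plate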). The following applies: S. cerevisiae aging, superoxide DHE fluorescence; at 10 µM; stronger effect = lower value.
Experiment [9] has as its target Beta-adrenergic receptor kinase 1 (Homo sapiens) (UniProt P25098). Kind of experiment: GRK2 binders displacing RNA aptamer, biochemical, validation, human GRK2, bead flow cytometry (AID 488806;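 active means aptamer binding inhibition above 30%, about 3 SD of noise from non-fluorescent compounds; inactive means inhibition at or below 30%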). The following applies: bead-bound GRK2, FAM-aptamer displacement, at 10 µM, stronger effect = higher value.
For experiment [10], the target named is Beta-2 adrenergic receptor (Homo sapiens) (UniProt P07550). Kind of experiment: agonist-induced loss of surface beta2AR – cell-based, FAP fluorogen, flow cytometry, validation set, pilot screen (AID 504459;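 active means percent response above 42, roughly 3 SD of non-fluorescent test compounds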;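 further: agonist-driven loss of surface beta2AR via internalization measured by FAP dye flow cytometry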). The following applies: Am2.2-beta2AR cells, at 10 µM, stronger effect = higher value.
Experiment [11] concerns the target AP-2 complex subunit beta (Homo sapiens) (UniProt P63010). Kind of experiment: beta-arrestin/AP2 interaction blockers – biochemical, validation set, GST-AP2 beads, flow cytometry, pilot screen (AID 504541;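 active means inhibition above 54%, about 3 SD of non-fluorescent compounds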;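 further: AP2 carries R879A mutation and is captured from E. coli lysate; bead-bound FITC arrestin peptide fluorescence measuring arrestin peptide binding to AP2; 0% = DMSO wells and 100% = excess unlabeled arrestin peptide control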). The following applies: FITC arrestin peptide, at 10 µM, stronger effect = higher value, AP2 beta2 appendage fragment, R879A mutant.
A short description of experiment [12]: cytosolic pH regulators acting via V-ATPase – S. cerevisiae, pHLuorin, HTS validation (AID 504600; in the data active means response above about 15%;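 further: plate controls were DMSO for no effect and reference compound for full effect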). The following applies: V-ATPase proton transport, at 10 µM, stronger effect = higher value.
In experiment [13] the test system is anti-desmoglein-3 scFv antibody binding to human DSG3. Kind of experiment: blockers of pathogenic pemphigus antibody–desmoglein-3 binding – biochemical, validation compound set, bead-based, flow cytometry, pilot screen (AID 588368;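 active means binding below the plate cutoff, the plate median minus 3 SD, with a reading above zero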;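 further: signal is the median channel fluorescence of bead-bound GFP antibody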). Particulars: Protein G beads, DSG3-Fc, scFv-GFP binding, at 10 µM, stronger effect = lower value.
Experiment [14] is described as follows: Nile Red efflux blockade in pump-expressing yeast – validation compound set, multiplex, phenotypic, pilot screen (AID 588506;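 active means efflux inhibition above 0.42, the validation set average plus 4 SD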;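 further: Nile Red retained in cells so higher fluorescence means more efflux inhibition; 0 = negative control wells and 1 = enniatin B 25 µM full block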). The following applies: S. cerevisiae pump-expressing triplex, Nile Red efflux flow cytometry; at 10 µM; stronger effect = higher value; the pumps come from Candida albicans.
Experiment [15] concerns the target ATP-binding cassette sub-family B member 6 (Homo sapiens) (UniProt Q9NP58). Put plainly: blockers of ABCB6-driven porphyrin uptake – K562-ABCB6 cells, flow cytometry, validation set, pilot screen (AID 588550).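 Further: 0% = DMSO wells and 100% = benzethonium chloride 70 µM positive control.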 The following applies: K562-ABCB6 porphyrin accumulation, 1 h, at 10 µM, stronger effect = higher value.
A short description of experiment [16]: AML differentiation inducers, ER-HoxA9 marrow cells – cell-based, GFP/MAC1 double positive, flow cytometry, validation set, primary screen (AID 588685;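 active means differentiation response of at least 50%, scaled between solvent and reference control, from cells with both markers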;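 further: compound exposure lasts four days before antibody staining and flow analysis; 0% = DMSO wells and 100% = 5 µM fulvestrant positive control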). The following applies: stronger effect = higher value, normalized: vehicle 0, fulvestrant 100.

The structures appear in SMILES notation. Records with an inconclusive call do not appear. The source made the active and inactive calls.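 How the source made its calls, unless noted: active means inhibition above the screen-wide mean plus 3 SD, about 51%; inactive means the rest.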

Chain of Beta-2 adrenergic receptor (Homo sapiens) (P07550 whole entry, looked up): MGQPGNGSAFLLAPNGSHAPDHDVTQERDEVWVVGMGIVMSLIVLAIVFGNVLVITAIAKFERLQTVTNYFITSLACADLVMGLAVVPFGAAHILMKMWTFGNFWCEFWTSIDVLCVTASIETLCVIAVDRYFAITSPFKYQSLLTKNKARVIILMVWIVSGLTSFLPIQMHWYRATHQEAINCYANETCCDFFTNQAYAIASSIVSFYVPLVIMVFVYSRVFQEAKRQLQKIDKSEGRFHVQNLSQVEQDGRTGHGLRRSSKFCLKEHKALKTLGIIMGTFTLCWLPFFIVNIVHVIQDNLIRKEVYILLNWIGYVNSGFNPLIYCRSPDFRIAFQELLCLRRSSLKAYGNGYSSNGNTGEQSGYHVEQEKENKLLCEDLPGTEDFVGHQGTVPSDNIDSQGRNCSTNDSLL
Chain of AP-2 complex subunit beta (Homo sapiens) (P63010 whole entry, looked up, the tested form may be a part, one chain of several): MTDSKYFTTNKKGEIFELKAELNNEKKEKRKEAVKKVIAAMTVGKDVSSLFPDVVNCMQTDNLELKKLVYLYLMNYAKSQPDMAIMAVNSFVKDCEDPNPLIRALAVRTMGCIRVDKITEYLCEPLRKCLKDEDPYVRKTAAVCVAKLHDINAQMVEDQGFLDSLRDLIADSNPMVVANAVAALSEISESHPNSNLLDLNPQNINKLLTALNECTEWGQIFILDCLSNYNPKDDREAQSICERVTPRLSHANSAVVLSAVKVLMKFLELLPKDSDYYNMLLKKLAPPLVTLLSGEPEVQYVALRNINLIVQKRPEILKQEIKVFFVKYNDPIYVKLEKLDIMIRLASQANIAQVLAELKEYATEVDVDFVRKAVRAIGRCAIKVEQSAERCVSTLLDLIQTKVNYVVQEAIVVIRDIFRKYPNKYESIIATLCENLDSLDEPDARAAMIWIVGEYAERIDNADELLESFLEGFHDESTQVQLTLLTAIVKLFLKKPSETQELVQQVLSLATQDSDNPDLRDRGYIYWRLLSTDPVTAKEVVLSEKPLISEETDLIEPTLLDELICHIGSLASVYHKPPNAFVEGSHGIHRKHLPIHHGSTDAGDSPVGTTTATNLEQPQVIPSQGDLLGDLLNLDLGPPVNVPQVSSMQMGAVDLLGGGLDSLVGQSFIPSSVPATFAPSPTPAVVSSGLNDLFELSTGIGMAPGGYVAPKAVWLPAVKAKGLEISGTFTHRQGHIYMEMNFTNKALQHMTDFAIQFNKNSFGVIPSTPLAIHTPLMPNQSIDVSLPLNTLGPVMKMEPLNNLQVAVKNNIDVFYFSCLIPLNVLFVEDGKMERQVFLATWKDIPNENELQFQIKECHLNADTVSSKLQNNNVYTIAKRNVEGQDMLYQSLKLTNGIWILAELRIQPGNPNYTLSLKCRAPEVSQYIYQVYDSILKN
Chain of Beta-adrenergic receptor kinase 1 (Homo sapiens) (P25098 whole entry, looked up): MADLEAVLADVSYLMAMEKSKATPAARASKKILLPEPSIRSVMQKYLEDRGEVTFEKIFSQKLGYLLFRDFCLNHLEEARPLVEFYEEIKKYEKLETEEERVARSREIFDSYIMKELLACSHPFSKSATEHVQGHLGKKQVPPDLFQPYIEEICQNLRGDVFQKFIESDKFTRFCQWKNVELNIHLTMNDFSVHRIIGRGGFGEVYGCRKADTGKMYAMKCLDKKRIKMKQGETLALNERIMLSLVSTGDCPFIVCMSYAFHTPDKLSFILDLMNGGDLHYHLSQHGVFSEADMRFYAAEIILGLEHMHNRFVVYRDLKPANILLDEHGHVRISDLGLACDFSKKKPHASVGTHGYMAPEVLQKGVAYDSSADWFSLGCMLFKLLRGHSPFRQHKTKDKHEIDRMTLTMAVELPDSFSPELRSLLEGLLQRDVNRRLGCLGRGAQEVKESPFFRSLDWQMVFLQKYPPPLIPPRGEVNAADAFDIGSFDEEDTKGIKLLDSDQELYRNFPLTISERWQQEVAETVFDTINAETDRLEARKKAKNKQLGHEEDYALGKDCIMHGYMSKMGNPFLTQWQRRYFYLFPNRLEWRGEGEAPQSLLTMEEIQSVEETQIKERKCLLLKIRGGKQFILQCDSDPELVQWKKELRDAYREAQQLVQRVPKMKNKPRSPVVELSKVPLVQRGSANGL
Chain of Integrin beta-1 (Homo sapiens) + Integrin alpha-4 (Homo sapiens) (P05556 whole entry, looked up): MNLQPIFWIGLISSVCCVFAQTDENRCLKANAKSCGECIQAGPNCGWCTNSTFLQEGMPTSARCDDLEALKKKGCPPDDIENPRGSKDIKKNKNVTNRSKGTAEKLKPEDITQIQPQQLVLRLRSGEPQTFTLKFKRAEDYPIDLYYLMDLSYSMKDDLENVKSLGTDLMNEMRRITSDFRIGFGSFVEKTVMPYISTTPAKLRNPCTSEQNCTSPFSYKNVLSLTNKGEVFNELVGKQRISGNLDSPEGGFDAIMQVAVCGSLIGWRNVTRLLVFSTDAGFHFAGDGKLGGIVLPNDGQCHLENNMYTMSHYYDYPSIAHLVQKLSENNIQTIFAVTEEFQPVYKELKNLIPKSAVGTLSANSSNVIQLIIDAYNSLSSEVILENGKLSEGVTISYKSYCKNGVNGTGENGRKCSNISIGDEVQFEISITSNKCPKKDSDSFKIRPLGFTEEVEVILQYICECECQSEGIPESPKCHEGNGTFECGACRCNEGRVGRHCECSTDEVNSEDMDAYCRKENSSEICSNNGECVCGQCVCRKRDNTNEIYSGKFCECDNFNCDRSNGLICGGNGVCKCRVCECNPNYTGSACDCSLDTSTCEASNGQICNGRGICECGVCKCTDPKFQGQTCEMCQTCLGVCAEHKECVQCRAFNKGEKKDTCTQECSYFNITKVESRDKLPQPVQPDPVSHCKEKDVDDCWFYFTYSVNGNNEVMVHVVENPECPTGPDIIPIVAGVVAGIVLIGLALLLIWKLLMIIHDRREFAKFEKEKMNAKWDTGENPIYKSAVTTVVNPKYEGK
Chain of Integrin beta-1 (Homo sapiens) + Integrin alpha-4 (Homo sapiens) (P13612 whole entry, looked up): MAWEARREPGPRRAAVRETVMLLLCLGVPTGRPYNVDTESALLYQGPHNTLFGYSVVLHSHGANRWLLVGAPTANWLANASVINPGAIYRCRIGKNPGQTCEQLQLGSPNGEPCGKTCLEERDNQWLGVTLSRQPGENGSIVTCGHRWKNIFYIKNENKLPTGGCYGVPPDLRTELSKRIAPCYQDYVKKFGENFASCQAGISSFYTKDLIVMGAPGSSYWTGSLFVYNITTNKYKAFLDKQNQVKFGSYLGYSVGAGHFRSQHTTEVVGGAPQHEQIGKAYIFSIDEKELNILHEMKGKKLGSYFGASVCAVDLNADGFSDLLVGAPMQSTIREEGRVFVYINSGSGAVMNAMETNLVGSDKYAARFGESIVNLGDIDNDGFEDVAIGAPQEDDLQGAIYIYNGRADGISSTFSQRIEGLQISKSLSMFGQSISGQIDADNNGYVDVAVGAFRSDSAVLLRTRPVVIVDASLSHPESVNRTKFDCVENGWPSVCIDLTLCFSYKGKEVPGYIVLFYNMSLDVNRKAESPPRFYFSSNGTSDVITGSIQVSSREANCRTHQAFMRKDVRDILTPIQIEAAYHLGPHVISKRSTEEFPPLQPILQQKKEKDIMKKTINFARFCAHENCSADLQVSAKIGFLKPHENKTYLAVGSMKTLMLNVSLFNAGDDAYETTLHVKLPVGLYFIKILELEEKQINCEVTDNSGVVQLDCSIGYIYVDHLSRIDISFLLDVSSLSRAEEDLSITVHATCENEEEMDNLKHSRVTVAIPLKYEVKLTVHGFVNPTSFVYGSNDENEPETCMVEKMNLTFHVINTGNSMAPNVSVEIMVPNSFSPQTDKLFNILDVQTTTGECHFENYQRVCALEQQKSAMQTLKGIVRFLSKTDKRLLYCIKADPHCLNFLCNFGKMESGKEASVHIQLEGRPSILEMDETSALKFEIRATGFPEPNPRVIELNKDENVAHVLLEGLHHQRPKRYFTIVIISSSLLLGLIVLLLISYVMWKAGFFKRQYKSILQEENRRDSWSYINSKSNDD
Chain of ATP-binding cassette sub-family B member 6 (Homo sapiens) (Q9NP58 whole entry, looked up): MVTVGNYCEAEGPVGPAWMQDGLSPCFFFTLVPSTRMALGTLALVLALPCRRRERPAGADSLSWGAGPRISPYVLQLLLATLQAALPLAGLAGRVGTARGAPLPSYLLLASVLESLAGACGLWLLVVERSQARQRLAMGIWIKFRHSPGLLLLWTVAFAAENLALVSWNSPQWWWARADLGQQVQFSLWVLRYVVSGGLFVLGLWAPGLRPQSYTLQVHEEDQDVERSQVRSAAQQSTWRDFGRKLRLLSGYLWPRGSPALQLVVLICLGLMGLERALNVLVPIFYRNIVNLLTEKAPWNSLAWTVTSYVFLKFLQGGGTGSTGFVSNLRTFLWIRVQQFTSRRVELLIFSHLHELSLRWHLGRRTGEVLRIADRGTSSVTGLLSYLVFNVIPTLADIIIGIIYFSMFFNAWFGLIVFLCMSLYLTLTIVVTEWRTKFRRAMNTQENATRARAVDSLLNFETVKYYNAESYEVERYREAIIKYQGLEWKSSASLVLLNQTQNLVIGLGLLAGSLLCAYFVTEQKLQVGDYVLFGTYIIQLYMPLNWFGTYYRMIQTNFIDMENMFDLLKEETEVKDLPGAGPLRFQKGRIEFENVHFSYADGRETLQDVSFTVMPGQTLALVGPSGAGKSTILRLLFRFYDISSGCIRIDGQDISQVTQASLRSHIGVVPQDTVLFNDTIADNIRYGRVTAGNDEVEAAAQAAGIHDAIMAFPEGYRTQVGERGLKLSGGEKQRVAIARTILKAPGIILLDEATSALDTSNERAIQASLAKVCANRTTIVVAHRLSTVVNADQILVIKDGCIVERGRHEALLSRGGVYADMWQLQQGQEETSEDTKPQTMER

On to `CC12CN3CC(C)(CN(C1)C3c1ccc(Br)cc1O)C2` (stereo not drawn), for which, in experiment [1], the percent of DMSO control GFP was 101% (inactive). In addition, the GFP response vs DMSO is 108% (inactive) in experiment [2] and 123% (inactive) in experiment [4]. Also, the percent response of DMSO control in experiment [3] is 108% (inactive). Besides, in experiment [5], the GFP response, % of DMSO was 106% (inactive). Moreover, the double positive events in experiment [6] is 57.2%. Further, the vesicle binding response in experiment [6] was 197% (inactive). Further, the inhibition in experiment [7] was 6.55% (inactive); in experiment [11] it was -45.4% (inactive); in experiment [15] it was -1% (inactive). Moreover, the superoxide response (% of plate) in [8] is 127% (inactive). For the same compound, the aptamer binding inhibition in experiment [9] was -3% (inactive). In addition, the response in experiment [10] is -11.7% (inactive); in [12], 19% (active). Also, in [13], the binding (% of control) is 103% (inactive). For the same compound, in experiment [14], the efflux inhibition (fraction of control) is 0.21 (inactive). The differentiation response in experiment [16] is 2.89% (inactive).
For the compound `NC(CO)C(=O)NNCc1ccc(O)c(O)c1O` (stereo not drawn), the percent of DMSO control GFP in experiment [1] was 98.4% (inactive). Moreover, the values for the GFP response vs DMSO in experiment [2] and in experiment [4] were 98.7% (inactive) and 91.5% (inactive), respectively. The percent response of DMSO control in [3] is 98.6% (inactive). For the same compound, the GFP response, % of DMSO in experiment [5] was 96.5% (inactive). Besides, the double positive events in experiment [6] was 65.1%. For the same compound, in experiment [6], the vesicle binding response was 130% (inactive). In addition, the inhibition in experiment [7] is 13.7% (inactive); in [11], 62.4% (active); in [15] it was 5% (inactive). Also, the superoxide response (% of plate) in experiment [8] is 92.9% (inactive). In addition, the aptamer binding inhibition in experiment [9] is 8% (inactive). Besides, the response in experiment [10] is 8.54% (inactive); in experiment [12], -0.21% (inactive). In addition, in experiment [13], the binding (% of control) was 60.7% (active). In [14], the efflux inhibition (fraction of control) was 0.66 (active). In addition, the differentiation response in [16] was -8.96% (inactive).
For `O=C(O)CCSCCC(=O)O`, the percent of DMSO control GFP in experiment [1] is 99.2% (inactive). Besides, the results for the GFP response vs DMSO in [2] and in [4] were 107% (inactive) and 97.3% (inactive), respectively. Also, the percent response of DMSO control in experiment [3] is 94.2% (inactive). Besides, the GFP response, % of DMSO in experiment [5] is 102% (inactive). In experiment [6], this compound showed a double positive events of 63.2%. Moreover, the vesicle binding response in [6] is 5720% (inactive). The values for the inhibition in [7], in [11] and in experiment [15] were 8.88% (inactive), 10% (inactive) and 7% (inactive), respectively. Further, the superoxide response (% of plate) in [8] was 107% (inactive). Further, the aptamer binding inhibition in experiment [9] is 1% (inactive). For the same compound, the response was 2.6% (inactive) in experiment [10] and 1.2% (inactive) in [12]. Besides, the binding (% of control) in experiment [13] is 94% (inactive). For the same compound, in [14], the efflux inhibition (fraction of control) was 0.05 (inactive). Also, the differentiation response in experiment [16] was -9.53% (inactive).
For the compound `O=C1c2ccccc2N2C(=O)c3ccccc3C2N1Cc1ccco1` (stereo not drawn), the percent of DMSO control GFP in [1] was 104% (inactive). In addition, the GFP response vs DMSO in experiment [2] is 104% (inactive); in experiment [4], 103% (inactive). For the same compound, in experiment [3], the percent response of DMSO control was 110% (inactive). Besides, the GFP response, % of DMSO in [5] is 89.8% (inactive). The compound also yielded a double positive events in experiment [6] of 61%. The vesicle binding response in [6] is 140% (inactive). Also, the inhibition in experiment [7] is -2.43% (inactive); in experiment [11] it was -5.51% (inactive); in experiment [15], -8% (inactive). In addition, the superoxide response (% of plate) in [8] is 95.6% (inactive). The aptamer binding inhibition in experiment [9] is 0% (inactive). The response in experiment [10] was -16.2% (inactive); in experiment [12], -3.39% (inactive). The binding (% of control) in experiment [13] was 99.6% (inactive). Further, the efflux inhibition (fraction of control) in [14] was 0.03 (inactive). Besides, the differentiation response in experiment [16] is -1.65% (inactive).

For orientation: inhibition means the relative decrease from the control value, in per cent.
